# B1: unnamed (peptide)
# chain: GSKSGPPPRPKKPST
# Target: AgAbp1
# Assay: SPOT peptide array binding signal intensity (averaged, normalized) (arbitrary units (background-subtracted, floor 0; scale differs between SH3 domains)); higher = stronger binding of the SH3 domain to the peptide
# How it was run: (§1)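 E. coli BL21(DE3) was used to express GST-fused SH3 domains from four yeast species, which were then purified on glutathione Sepharose. These were incubated at 10 μg/ml in TBS-based blocking buffer overnight at 4°C on cellulose membranes carrying synthetic 15-mer peptides, in which cysteines were replaced by serines. Binding signal is the replicate average of normalized, background-subtracted spot intensity, in arbitrary units that differ between domains.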
row,Binder,SPOT peptide array binding signal intensity
1,B1,94

# Target: AgBbc1
# Assay: as above
# How it was run: as §1
row,Binder,SPOT peptide array binding signal intensity
1,B1,780

# Target: AgBem1-D1
# Assay: as above
# How it was run: as §1
row,Binder,SPOT peptide array binding signal intensity
1,B1,66.5

# Target: AgBzz1-D1
# Assay: as above
# How it was run: as §1
row,Binder,SPOT peptide array binding signal intensity
1,B1,524

# Target: AgBzz1-D2
# Assay: as above
# How it was run: as §1
row,Binder,SPOT peptide array binding signal intensity
1,B1,102

# Target: AgCyk3
# Assay: as above
# How it was run: as §1
row,Binder,SPOT peptide array binding signal intensity
1,B1,≤ 0

# Target: AgFus1
# Assay: as above
# How it was run: as §1
row,Binder,SPOT peptide array binding signal intensity
1,B1,23

# Target: AgHof1
# Assay: as above
# How it was run: as §1
row,Binder,SPOT peptide array binding signal intensity
1,B1,39.2

# Target: AgHse1
# Assay: as above
# How it was run: as §1
row,Binder,SPOT peptide array binding signal intensity
1,B1,≤ 0

# Target: AgLsb1
# Assay: as above
# How it was run: as §1
row,Binder,SPOT peptide array binding signal intensity
1,B1,≤ 0

# Target: AgLsb4
# Assay: as above
# How it was run: as §1
row,Binder,SPOT peptide array binding signal intensity
1,B1,≤ 0

# Target: AgMyo5
# Assay: as above
# How it was run: as §1
row,Binder,SPOT peptide array binding signal intensity
1,B1,0.25

# Target: AgNbp2
# Assay: as above
# How it was run: as §1
row,Binder,SPOT peptide array binding signal intensity
1,B1,37

# Target: AgRvs167
# Assay: as above
# How it was run: as §1
row,Binder,SPOT peptide array binding signal intensity
1,B1,≤ 0

# Target: AgSho1
# Assay: as above
# How it was run: as §1
row,Binder,SPOT peptide array binding signal intensity
1,B1,20

# Target: AgSla1-D1-D2
# Assay: as above
# How it was run: as §1
row,Binder,SPOT peptide array binding signal intensity
1,B1,9

# Target: AgSla1-D3
# Assay: as above
# How it was run: as §1
row,Binder,SPOT peptide array binding signal intensity
1,B1,7.5

# Target: CaAbp1-D1
# Assay: as above
# How it was run: as §1
row,Binder,SPOT peptide array binding signal intensity
1,B1,328

# Target: CaAbp1-D2
# Assay: as above
# How it was run: as §1
row,Binder,SPOT peptide array binding signal intensity
1,B1,189

# Target: CaBbc1
# Assay: as above
# How it was run: as §1
row,Binder,SPOT peptide array binding signal intensity
1,B1,825

# Target: CaBem1-D1
# Assay: as above
# How it was run: as §1
row,Binder,SPOT peptide array binding signal intensity
1,B1,13

# Target: CaBzz1-D1
# Assay: as above
# How it was run: as §1
row,Binder,SPOT peptide array binding signal intensity
1,B1,1530

# Target: CaBzz1-D2
# Assay: as above
# How it was run: as §1
row,Binder,SPOT peptide array binding signal intensity
1,B1,388

# Target: CaCyk3
# Assay: as above
# How it was run: as §1
row,Binder,SPOT peptide array binding signal intensity
1,B1,36.5

# Target: CaFus1
# Assay: as above
# How it was run: as §1
row,Binder,SPOT peptide array binding signal intensity
1,B1,42

# Target: CaHof1
# Assay: as above
# How it was run: as §1
row,Binder,SPOT peptide array binding signal intensity
1,B1,1.5

# Target: CaHse1
# Assay: as above
# How it was run: as §1
row,Binder,SPOT peptide array binding signal intensity
1,B1,0.5

# Target: CaLsb1
# Assay: as above
# How it was run: as §1
row,Binder,SPOT peptide array binding signal intensity
1,B1,0.5

# Target: CaLsb4
# Assay: as above
# How it was run: as §1
row,Binder,SPOT peptide array binding signal intensity
1,B1,≤ 0

# Target: CaMyo5
# Assay: as above
# How it was run: as §1
row,Binder,SPOT peptide array binding signal intensity
1,B1,0.5

# Target: CaNbp2
# Assay: as above
# How it was run: as §1
row,Binder,SPOT peptide array binding signal intensity
1,B1,27

# Target: CaRvs167
# Assay: as above
# How it was run: as §1
row,Binder,SPOT peptide array binding signal intensity
1,B1,≤ 0

# Target: CaRvs167-3
# Assay: as above
# How it was run: as §1
row,Binder,SPOT peptide array binding signal intensity
1,B1,3.5

# Target: CaSho1
# Assay: as above
# How it was run: as §1
row,Binder,SPOT peptide array binding signal intensity
1,B1,29.5

# Target: CaSla1-D1-D2
# Assay: as above
# How it was run: as §1
row,Binder,SPOT peptide array binding signal intensity
1,B1,130

# Target: CaSla1-D3
# Assay: as above
# How it was run: as §1
row,Binder,SPOT peptide array binding signal intensity
1,B1,230

# Target: ScAbp1
# Assay: as above
# How it was run: as §1
row,Binder,SPOT peptide array binding signal intensity
1,B1,234
